Experimental data as given in ChEMBL document CHEMBL3988442, “University of Dundee, Small-Polar-MMV Screening Library” (2021).
For some of these results: Measured potencies and affinities stand elsewhere.

Tests used:
Parameters in all cases: scale not given: direction of the effect not stated beside the values
[1] = target: Protein translocase subunit SecA (Escherichia coli (strain K12)) (UniProt P10408); assay: Assay to Identify E. coli SecA ATPase Inhibitors; type: functional; settings: 30 µM
Chain of Protein translocase subunit SecA (Escherichia coli (strain K12)) (P10408 whole entry): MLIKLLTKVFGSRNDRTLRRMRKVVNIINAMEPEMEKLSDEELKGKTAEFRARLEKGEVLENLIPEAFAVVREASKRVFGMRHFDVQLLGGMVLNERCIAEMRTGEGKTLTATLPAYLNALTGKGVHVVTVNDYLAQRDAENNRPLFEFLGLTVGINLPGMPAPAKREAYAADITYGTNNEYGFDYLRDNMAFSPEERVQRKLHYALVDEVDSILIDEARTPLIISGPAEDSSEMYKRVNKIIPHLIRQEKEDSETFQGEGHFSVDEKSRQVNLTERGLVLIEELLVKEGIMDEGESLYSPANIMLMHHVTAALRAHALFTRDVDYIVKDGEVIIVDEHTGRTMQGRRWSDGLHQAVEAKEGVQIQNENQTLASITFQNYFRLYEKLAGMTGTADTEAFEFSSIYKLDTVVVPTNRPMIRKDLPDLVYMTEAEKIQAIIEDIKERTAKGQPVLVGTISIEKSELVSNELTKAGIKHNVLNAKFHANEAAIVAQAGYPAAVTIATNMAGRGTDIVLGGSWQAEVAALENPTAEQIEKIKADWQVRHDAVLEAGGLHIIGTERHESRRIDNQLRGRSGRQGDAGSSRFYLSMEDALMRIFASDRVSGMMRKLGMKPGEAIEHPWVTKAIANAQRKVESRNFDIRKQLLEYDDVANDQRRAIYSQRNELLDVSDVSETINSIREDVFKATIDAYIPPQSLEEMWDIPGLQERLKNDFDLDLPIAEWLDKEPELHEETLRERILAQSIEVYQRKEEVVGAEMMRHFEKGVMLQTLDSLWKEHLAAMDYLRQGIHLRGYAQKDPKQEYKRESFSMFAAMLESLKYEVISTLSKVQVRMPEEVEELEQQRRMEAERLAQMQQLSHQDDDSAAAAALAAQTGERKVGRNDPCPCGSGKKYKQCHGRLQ

[2] = target: T1, Ubiquitin-activating enzyme e1, putative (Leishmania donovani (strain BPK282A1)) (UniProt E9BSI1); assay: Leishmania donovani Ubiquitin Activating Enzyme (LdE1); type: functional; settings: 30 µM
T1 sequence (whole entry): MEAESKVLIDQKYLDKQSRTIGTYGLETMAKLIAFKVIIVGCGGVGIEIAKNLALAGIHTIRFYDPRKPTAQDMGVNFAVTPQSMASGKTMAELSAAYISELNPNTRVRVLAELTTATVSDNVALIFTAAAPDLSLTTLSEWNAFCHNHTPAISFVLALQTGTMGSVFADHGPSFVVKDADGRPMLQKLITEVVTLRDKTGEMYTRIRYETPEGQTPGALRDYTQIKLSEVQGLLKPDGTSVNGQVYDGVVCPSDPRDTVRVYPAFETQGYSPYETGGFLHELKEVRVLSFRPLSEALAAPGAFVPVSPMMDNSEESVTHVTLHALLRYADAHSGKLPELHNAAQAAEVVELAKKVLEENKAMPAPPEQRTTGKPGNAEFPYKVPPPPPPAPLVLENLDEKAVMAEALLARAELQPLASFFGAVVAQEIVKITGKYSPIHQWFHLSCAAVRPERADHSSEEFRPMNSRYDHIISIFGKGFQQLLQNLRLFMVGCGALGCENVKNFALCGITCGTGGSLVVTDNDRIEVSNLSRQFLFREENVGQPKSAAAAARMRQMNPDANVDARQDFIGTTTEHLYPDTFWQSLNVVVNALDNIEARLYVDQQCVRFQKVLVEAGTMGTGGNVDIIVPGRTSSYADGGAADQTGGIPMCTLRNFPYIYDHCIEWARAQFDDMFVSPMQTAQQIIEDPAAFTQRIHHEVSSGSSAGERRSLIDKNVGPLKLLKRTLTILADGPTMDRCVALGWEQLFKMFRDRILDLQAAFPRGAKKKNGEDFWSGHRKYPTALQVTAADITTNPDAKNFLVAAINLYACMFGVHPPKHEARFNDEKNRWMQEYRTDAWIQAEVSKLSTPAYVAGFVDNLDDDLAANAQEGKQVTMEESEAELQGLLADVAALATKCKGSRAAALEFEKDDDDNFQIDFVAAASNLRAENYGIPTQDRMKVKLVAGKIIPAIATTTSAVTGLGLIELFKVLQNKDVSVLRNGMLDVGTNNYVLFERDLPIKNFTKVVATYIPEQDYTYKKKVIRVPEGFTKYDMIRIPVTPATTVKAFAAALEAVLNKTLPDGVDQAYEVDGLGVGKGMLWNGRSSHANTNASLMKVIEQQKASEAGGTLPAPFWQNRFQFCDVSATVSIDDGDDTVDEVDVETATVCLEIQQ

[3] = target: AMP-activated protein kinase, AMPK (Homo sapiens) (UniProt P54646+O43741+P54619+Q9UGJ0+Q9Y478+Q13131+Q9UGI9); assay: AMP-dependent Kinase enzyme assay. An in vitro enzyme assay that detects ADP turnover that is directly proportional to AMPK activity. This uses naive AMPK that is activated during the assay with MK-8722; type: functional; settings: 30 µM
[4] = target: Sialic acid-binding Ig-like lectin 9 (Homo sapiens) (UniProt Q9Y336); assay: Hs-Siglec9 ALPHAscreen SOP 20170721; settings: 10 µM
Chain of Sialic acid-binding Ig-like lectin 9 (Homo sapiens) (Q9Y336 whole entry): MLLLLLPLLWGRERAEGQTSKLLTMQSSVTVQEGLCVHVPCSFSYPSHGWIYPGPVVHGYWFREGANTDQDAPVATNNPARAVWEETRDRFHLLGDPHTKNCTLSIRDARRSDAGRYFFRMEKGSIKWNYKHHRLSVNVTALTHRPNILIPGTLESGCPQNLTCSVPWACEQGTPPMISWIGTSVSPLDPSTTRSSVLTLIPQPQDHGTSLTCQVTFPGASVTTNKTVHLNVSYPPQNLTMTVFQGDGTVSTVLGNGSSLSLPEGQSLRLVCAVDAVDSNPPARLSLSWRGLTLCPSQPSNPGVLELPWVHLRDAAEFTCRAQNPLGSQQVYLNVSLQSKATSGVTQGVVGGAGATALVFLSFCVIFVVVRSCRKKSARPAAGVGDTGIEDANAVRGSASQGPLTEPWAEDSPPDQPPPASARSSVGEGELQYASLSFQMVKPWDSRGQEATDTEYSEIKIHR

[5] = system: Trypanosoma cruzi; assay: Trypanosoma cruzi phosphomannomutase and mannose-1-phosphate guanylyltransferase assay; type: functional; settings: 10 µM
[6] = target: T2, Arginase-2, mitochondrial (Homo sapiens) (UniProt P78540); assay: in vitro enzyme assay to detect the production of urea directly proportional to the activity of Arginase II; type: functional; settings: 33.3 µM; also: in the data most compounds retested in dose-response had high values
T2 sequence (whole entry): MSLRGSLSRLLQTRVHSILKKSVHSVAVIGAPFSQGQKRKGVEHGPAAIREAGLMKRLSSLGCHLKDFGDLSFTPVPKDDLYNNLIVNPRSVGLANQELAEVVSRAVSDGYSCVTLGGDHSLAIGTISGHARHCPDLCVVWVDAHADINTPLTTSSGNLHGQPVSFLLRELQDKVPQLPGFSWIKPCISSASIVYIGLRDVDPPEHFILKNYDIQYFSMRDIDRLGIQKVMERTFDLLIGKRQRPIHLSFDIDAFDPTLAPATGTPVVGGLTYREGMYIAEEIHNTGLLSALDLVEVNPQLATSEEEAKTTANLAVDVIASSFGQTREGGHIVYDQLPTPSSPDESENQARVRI

[7] = target: T3, Proteasome subunit beta (Trypanosoma cruzi) (UniProt O96673); assay: Trypanosoma cruzi proteasome chymotrypsin-like activity (TcProtChymo) assay.; also: in the data most compounds retested in dose-response had high values; type: functional; settings: 9.37 µM
T3 sequence (whole entry): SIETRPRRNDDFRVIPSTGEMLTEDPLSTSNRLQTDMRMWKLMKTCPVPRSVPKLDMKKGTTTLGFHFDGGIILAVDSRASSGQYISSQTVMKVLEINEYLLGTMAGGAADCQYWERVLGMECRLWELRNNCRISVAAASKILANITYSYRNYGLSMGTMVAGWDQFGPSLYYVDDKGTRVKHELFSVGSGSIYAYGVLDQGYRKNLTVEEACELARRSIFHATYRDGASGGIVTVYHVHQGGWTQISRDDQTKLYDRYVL

[8] = species on record: Homo sapiens; assay: To identify inhibition of the IFN signalling (Jak-Stat) pathway via expression of an eGFP reporter gene under the control of an IFN-stimulated response element (ISRE) containing MxA promoter.; type: functional; settings: 30 µM
[9] = target: T4, Tyrosyl-tRNA synthetase, putative (Trypanosoma cruzi (strain CL Brener)) (UniProt Q4DSP6); assay: Trypanosoma cruzi tyrosyl tRNA synthetase (TcYRS) _High Tyrosine SOP; type: functional; settings: 30 µM; also: in the data most compounds retested in dose-response had high values
T4 sequence (whole entry): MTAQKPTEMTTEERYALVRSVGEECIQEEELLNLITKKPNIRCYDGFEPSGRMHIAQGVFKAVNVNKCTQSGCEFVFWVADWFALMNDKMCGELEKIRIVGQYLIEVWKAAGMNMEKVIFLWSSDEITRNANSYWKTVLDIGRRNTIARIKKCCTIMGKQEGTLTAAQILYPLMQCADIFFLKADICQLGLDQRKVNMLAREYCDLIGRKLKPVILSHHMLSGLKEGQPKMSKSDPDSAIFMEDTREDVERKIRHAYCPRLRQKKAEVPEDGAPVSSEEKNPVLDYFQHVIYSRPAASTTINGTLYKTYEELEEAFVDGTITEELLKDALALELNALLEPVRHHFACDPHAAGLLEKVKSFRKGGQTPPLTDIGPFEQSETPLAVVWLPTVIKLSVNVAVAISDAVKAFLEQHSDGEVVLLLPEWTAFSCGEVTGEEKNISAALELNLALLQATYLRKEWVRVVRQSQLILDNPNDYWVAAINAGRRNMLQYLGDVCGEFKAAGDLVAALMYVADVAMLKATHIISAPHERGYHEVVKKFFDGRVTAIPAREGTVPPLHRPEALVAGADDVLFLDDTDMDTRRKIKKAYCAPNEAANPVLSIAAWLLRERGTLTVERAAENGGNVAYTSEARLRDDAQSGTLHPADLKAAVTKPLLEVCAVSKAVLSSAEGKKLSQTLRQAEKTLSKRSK

[10] = target: T4, Tyrosyl-tRNA synthetase, putative (Trypanosoma cruzi (strain CL Brener)); assay: Trypanosoma cruzi tyrosyl tRNA synthetase (TcYRS) SOP; type: functional; settings: 30 µM
[11] = target: Chromo domain-containing protein 1 (Saccharomyces cerevisiae (strain ATCC 204508 / S288c) (Baker's yeast)) (UniProt P32657); assay: ScCHD-1 Enzyme Inhibition Assay; type: functional; settings: 30 µM; also: in the data most compounds retested in dose-response had high values
Chain of Chromo domain-containing protein 1 (Saccharomyces cerevisiae (strain ATCC 204508 / S288c) (Baker's yeast)) (P32657 whole entry, the tested form may be a part): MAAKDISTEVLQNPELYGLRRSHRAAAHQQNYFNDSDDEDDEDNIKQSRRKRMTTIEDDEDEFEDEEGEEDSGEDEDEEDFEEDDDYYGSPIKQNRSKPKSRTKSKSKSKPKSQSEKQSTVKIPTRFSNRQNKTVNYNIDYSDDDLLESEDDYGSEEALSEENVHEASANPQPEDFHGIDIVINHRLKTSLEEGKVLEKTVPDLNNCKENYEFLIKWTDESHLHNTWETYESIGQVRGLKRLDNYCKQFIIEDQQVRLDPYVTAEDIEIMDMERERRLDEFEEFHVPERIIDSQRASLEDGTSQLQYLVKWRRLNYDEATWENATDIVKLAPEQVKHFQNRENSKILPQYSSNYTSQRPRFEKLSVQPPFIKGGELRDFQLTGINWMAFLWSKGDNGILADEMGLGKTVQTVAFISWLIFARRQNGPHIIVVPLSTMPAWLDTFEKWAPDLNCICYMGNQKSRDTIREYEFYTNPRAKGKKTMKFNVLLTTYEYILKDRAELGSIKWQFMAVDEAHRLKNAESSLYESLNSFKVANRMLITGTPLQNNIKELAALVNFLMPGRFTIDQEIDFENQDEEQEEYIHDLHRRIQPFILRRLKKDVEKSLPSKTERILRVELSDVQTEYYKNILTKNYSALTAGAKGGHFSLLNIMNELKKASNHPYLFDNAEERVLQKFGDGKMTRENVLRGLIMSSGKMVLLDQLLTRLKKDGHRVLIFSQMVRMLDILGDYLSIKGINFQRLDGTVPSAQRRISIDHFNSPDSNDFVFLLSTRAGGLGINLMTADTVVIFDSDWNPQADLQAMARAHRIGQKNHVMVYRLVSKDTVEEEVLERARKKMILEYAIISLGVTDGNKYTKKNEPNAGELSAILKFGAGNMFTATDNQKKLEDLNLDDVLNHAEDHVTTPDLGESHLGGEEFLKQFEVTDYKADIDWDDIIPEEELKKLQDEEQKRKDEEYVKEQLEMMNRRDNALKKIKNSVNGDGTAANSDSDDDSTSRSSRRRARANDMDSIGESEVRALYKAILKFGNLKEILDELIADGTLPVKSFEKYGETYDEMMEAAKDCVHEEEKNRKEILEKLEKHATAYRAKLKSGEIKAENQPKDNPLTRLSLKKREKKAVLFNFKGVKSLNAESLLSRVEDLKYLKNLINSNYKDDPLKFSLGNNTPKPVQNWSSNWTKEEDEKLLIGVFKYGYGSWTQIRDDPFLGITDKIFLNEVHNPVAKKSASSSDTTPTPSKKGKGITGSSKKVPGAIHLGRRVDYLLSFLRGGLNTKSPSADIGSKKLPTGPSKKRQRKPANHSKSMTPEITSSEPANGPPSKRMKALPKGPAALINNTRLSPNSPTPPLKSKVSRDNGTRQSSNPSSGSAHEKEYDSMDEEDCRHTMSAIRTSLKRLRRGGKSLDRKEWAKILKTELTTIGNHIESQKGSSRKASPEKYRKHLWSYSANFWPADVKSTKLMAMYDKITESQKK

Row | Structure (SMILES) | Percent Effect [1] [%] | Percent Effect [2] [%] | Percent Effect [3] [%] | Percent Effect [4] [%] | Percent Effect [5] [%] | Percent Effect [6] [%] | Percent Effect [7] [%] | Percent Effect [8] [%] | Percent Effect [9] [%] | Percent Effect [10] [%] | Percent Effect [11] [%]
1 | CCS(=O)(=O)N1CCC(c2nc3ccc(-c4ccccc4)cn3n2)CC1 | -0.159 | -2.74 | -1.18 | 0.509 | 5.75 | 0.399 | 10 | -3.81 | -24 | 8.64 | 2.57
2 | Cc1cc(C(=O)N2C[C@@H]3[C@@H](C2)OCC(=O)N3CC2CC2)no1 | -1.71 | -31.2 | 5.62 | 6.36 | -6.98 | -16.6 | 4.49 | 6.95 | -54.8 | -90.1 | 0.00283
3 | Cc1ccc(N2CCCC(N(C)Cc3cc(C)no3)C2)nn1 (stereo unspecified) | -0.747 | 5.33 | -6.3 | 43.3 | 5.55 | 23.4 | 19.9 | 0.899 | 6.01 | 11.1 | -17.3
4 | CNC(=O)[C@H]1CCS(=O)(=O)[C@@H]2CN(Cc3ccc(OC)cc3)C[C@H]12 | 0.0608 | 2.7 | 3.94 | 2.93 | 2.34 | 35.4 | -0.592 | 2.35 | 82.2 | 6.1 | 2.99
5 | CCn1nc(C)c(CNC(=O)c2cn(CC3CCCO3)nn2)c1C (stereo unspecified) | -6.8 | 0 | -1.16 | 7.76 | 2.24 | 2.08 | 2.27 | 6.98 | 6.01 | 11.1 | -0.117
6 | Cc1ccc(N2CC[C@H](OCC3CC3)[C@@H]2Cc2cnn(C)c2)nn1 | -4.88 | 5.41 | -7.52 | -0.711 | -0.195 | 0.833 | 15.1 | 8.56 | 7.92 | 8.54 | 0.632
7 | CCc1ccc(NC(=O)c2cnc(N3CCN(C)CC3)nc2C)cc1 | -3.08 | 20.8 | -8.09 | -20.9 | 4.63 | -0.645 | 8.01 | 15.9 | 2.12 | 11.5 | -10.8
8 | O=S1(=O)C[C@@H]2[C@H](C1)N(Cc1cc(Cl)cc(Cl)c1)CCN2CC1CC1 | -4.25 | 8 | -0.723 | -1.32 | -2.24 | 1.56 | 12 | 22.5 | 2.73 | 11.1 | -6.73
9 | CC(C)C(C(=O)N1CCC(Nc2cccnn2)CC1)n1cncn1 (stereo unspecified) | -0.999 | -2.7 | -4.26 | 1.29 | -6.51 | 1.2 | 5.59 | 9.97 | 0.493 | -1.24 | -1.75
10 | O=C(Cc1ccsc1)N1CCCC(c2n[nH]c3nccnc23)C1 (stereo unspecified) | -5.56 | 14.9 | 11.9 | -1.03 | 4.94 | -1.16 | 15.9 | 17.3 | 2.15 | 9.09 | -4.76
11 | CNS(=O)(=O)Cc1ccc(CNC(=O)Nc2cccnc2)cc1 | -1.42 | 30.4 | -9.66 | -12.1 | 4.25 | -6.08 | 14.2 | 11.1 | 6.4 | 16.5 | -12.7
